The values that follow are results of earlier work, collected in PubChem BioAssay AID977611.

About 3,900 (100%) of roughly 3,900 compounds were called active. Cut-off not given; nearly all actives show Kd up to about 4200 µM. The set was probably picked from earlier hits. The list shows a part of the results. Numbered stars: 1 amine (or outer) side, 2 acyl side, 3 side chain; on linkers, the order of the positions; unused ones are H or OH. Square brackets hold non-standard residues; d marks the D form. Peptide text beside a SMILES is read from it. X2 = C[C@@H](O)C(C)(C)n1cc([C@@H](O)[C@H](N[*:1])C(=O)[*:2])c2ccccc21; Ala(3R-Me,3-isobutenyl) = CC(C)=C[C@@H](C)[C@H](N)C(=O)O; NMeLeu(5-OH,4R) = CN[C@@H](C[C@@H](C)CO)C(=O)O; Phe(βR-OMe) = CO[C@H](c1ccccc1)[C@H](N)C(=O)O; NMeL = CN[C@@H](CC(C)C)C(=O)O

A short description of the data set: PubChem AID 977611. The conditions noted are these: PDB protein-ligand complexes, literature Kd.

Consider `O=C1N[C@@H](c2ccc(O)cc2)c2c(-c3ccccc3)n[nH]c21`, for which, under “protein: Capsid protein p24, PDB entry 4u0f”, the equilibrium dissociation constant (Kd) – broadly, the equilibrium constant for the complex coming apart – was 1.2 µM (active).
Consider `CC(C)C[C@H](NC(=O)[C@H](CO)NC(=O)[C@H](CC(=O)O)NC(=O)[C@H](CC(C)C)NC(=O)[C@H](CC(C)C)NC(=O)[C@H](CC(=O)O)NC(=O)[C@H](CC(=O)O)NC(=O)[C@@H](NC(=O)[C@H](CCC(N)=O)NC(=O)[C@H](CC(=O)O)NC(=O)[C@H](CCC(N)=O)NC(=O)[C@H](CO)NC(=O)[C@H](C)NC(=O)[C@@H](NC(=O)[C@@H](NC(=O)CNC(=O)[C@H](C)N)C(C)C)C(C)C)C(C)C)C(=O)NCC(=O)N[C@@H](Cc1ccccc1)C(=O)O`, for which the dissociation constant (Kd) (protein: Chemotaxis protein cheY, PDB entry 2pl9) is 67.4 µM (active).
For the compound `CC(C)C[C@H](NC(=O)CNC(=O)[C@@H](N)CCC(N)=O)C(=O)N[C@@H](CC(C)C)C(=O)N[C@@H](CC(=O)O)C(=O)N[C@@H](C)C(=O)N[C@@H](CC(C)C)C(=O)N[C@@H](CC(=O)O)C(=O)N[C@@H](CC(C)C)C(=O)N[C@@H](C)C(=O)N[C@@H](CO)C(=O)O`, the Kd (protein: 14-3-3 protein zeta/delta, PDB entry 4n7g) is 2.2 µM (active).
As to `O=C(O)Cc1ccc(N2C(=O)C(O)=C(C(=O)c3ccc(Cl)s3)[C@@H]2c2cc(Br)cs2)cc1`, the Kd (protein: Polymerase cofactor Ebola virus VP35, PDB entry 4ibf) was 36.8 µM (active).
Consider `Cc1cc(C)c([C@H]2C(C(=O)c3cccs3)=C(O)C(=O)N2c2ccc(CC(=O)O)cc2)cc1C`, for which the Kd (protein: Polymerase cofactor Ebola virus VP35, PDB entry 4ibb) is 271 µM (active).
Take `CN[C@@H](C)Cc1ccccc1`: the Kd (protein: Anti-METH scFv, PDB entry 4gqp) was 0.00025 µM (active).
Regarding `CO[C@H](c1ccccc1)[C@@H]1NC(=O)[C@H](C)NC(=O)[C@H](C[C@@H](C)CO)N(C)C(=O)[C@H]([C@H](O)c2cn(C(C)(C)[C@@H](C)O)c3ccccc23)NC(=O)[C@H]([C@H](C)C=C(C)C)NC(=O)[C@H](CC(C)C)N(C)C(=O)[C@H](C(C)C)NC1=O` (cyclo(A[Phe(βR-OMe)]V[NMeL][Ala(3R-Me,3-isobutenyl)][X2][NMeLeu(5-OH,4R)])), the Kd is 0.78 µM (active) (protein: Probable ATP-dependent Clp protease ATP-binding subunit(F2Y mutant), PDB entry 3wdd); 0.012 µM (active) (protein: Probable ATP-dependent Clp protease ATP-binding subunit, PDB entry 3wdc); 0.124 µM (active) (protein: Probable ATP-dependent Clp protease ATP-binding subunit, PDB entry 3wde).
Consider `CNC(=O)Nc1cc(Br)cc(NC(=O)NS(=O)(=O)c2cc(C)c(CCOC)s2)n1`, for which the Kd (protein: Fructose-1,6-bisphosphatase 1, PDB entry 4mjo) was 0.6 µM (active).
For the compound `CNC(=O)C[C@H](C)O[P+](O)(O)OC`, the Kd (protein: Lysozyme C, PDB entry 4tun) was 3.87 µM (active).
For `CC(=O)N[C@H]1[C@H]([C@H](O)[C@H](O)CO)O[C@@](O[C@H]2[C@@H](O)[C@@H](CO)O[C@@H](O[C@H]3[C@H](O)[C@@H](O)[C@@H](O)O[C@@H]3CO)[C@@H]2O)(C(=O)O)C[C@@H]1O`, the Kd (protein: Carbohydrate binding domain from Streptococcus pneumoniae NanA sialidase, PDB entry 4c1w) was 0.00039 µM (active).
In the case of `CC(=O)N[C@H]1[C@H]([C@H](O)[C@H](O)CO)O[C@@H](C(=O)O)C[C@@H]1O`, the Kd (protein: hemagglutinin with F95Y mutation of influenza virus B/Lee/40(F95Y mutant), PDB entry 4nrk) is 0.024 µM (active) and the dissociation constant Kd (protein: hemagglutinin with F95Y mutation of influenza virus B/Lee/40, PDB entry 4nrl) is 0.0024 µM (active).
As for `CO[C@]1(C(=O)O)C[C@H](O)[C@@H](NC(=O)CO)[C@H]([C@H](O)[C@H](O)CO)O1`, under “protein: Outer capsid protein VP4, PDB entry 3tay”, the dissociation constant Kd was 420 µM (active).
As to `CC(=O)N[C@H]1[C@H]([C@H](O)[C@H](O)CO)O[C@@](OC[C@H]2O[C@@H](O)[C@H](O)[C@@H](O)[C@H]2O)(C(=O)O)C[C@@H]1O`, the Kd (protein: H5 (VN1194) Influenza Virus Haemagglutinin, PDB entry 4bgx) was 17000 µM (active); the Kd (protein: Hemagglutinin HA1, PDB entry 4kon) is 0.33 µM (active); the Kd (protein: Hemagglutinin(mutant form), PDB entry 4k67) is 372 µM (active); the Kd (protein: Hemagglutinin, PDB entry 4k64) is 1000 µM (active); the Kd (protein: Telomeric repeat-binding factor 2, PDB entry 4lkk) was 1.2 µM (active); the Kd (protein: neuraminidase, PDB entry 4gzx) was 645 µM (active).
For `CC(=O)N[C@H]1[C@H]([C@H](O)[C@H](O)CO)O[C@@](O)(C(=O)O)C[C@@H]1O`, under “protein: hemagglutinin, PDB entry 4lkh”, the dissociation constant (Kd) was 1000 µM (active).
For `CC(=O)N[C@@H]1[C@@H](O)[C@H](O[C@@H]2O[C@H](CO)[C@H](O)[C@H](O[C@]3(C(=O)O)C[C@H](O)[C@@H](NC(C)=O)[C@H]([C@H](O)[C@H](O)CO)O3)[C@H]2O)[C@@H](CO)O[C@H]1O`, the Kd (protein: Hemagglutinin, PDB entry 4k63) was 60 µM (active); the dissociation constant (Kd) (protein: Neuraminidase, PDB entry 4gzw) was 30 µM (active); the equilibrium dissociation constant (Kd) (protein: hemagglutinin, PDB entry 4lkg) is 0.16 µM (active); the Kd (protein: hemagglutinin, PDB entry 4lkj) is 0.2 µM (active).
With `CC(=O)N[C@H]1[C@H]([C@H](O)[C@H](O)CO)O[C@@](O[C@@H]2[C@@H](O)[C@H](O)O[C@H](CO)[C@@H]2O)(C(=O)O)C[C@@H]1O`, the Kd (protein: Hemagglutinin(mutant form), PDB entry 4k66) is 554 µM (active).
In the case of `CC(=O)N[C@@H]1[C@@H](O[C@@H]2O[C@@H](C)[C@@H](O)[C@@H](O)[C@@H]2O)[C@H](O[C@@H]2O[C@H](CO)[C@H](O)[C@H](O[C@]3(C(=O)O)C[C@H](O)[C@@H](NC(C)=O)[C@H]([C@H](O)[C@H](O)CO)O3)[C@H]2O)[C@@H](CO)O[C@@H]1O`, for the setting “PDB entry 4dxg”, the Kd was 0.087 µM (active).
As for `CC(=O)N[C@H]1[C@H](O[C@@H]2[C@@H](O)[C@H](O)O[C@H](CO)[C@@H]2O)O[C@H](CO)[C@@H](O[C@@H]2O[C@H](CO)[C@H](O)[C@H](O[C@]3(C(=O)O)C[C@H](O)[C@@H](NC(C)=O)[C@H]([C@H](O)[C@H](O)CO)O3)[C@H]2O)[C@@H]1O`, the Kd (protein: Hemagglutinin HA1, PDB entry 4kom) was 0.1 µM (active).
For `CC(=O)N[C@H]1[C@H]([C@H](O)[C@H](O)CO)O[C@@](O[C@H]2[C@@H](O)[C@@H](CO)O[C@@H](O[C@H]3[C@H](O)[C@@H](O)[C@H](O)O[C@@H]3CO)[C@@H]2O)(C(=O)O)C[C@@H]1O`, the dissociation constant Kd was 11 µM (active) (protein: Human galectin-3 CRD K176L mutant, PDB entry 4lbl) and 1.7 µM (active) (protein: wildtype Human galectin-3 CRD, PDB entry 4lbo).
For the compound `O=C(NC[C@@H](COC(=O)c1cc(O)c(O)c(O)c1)OC(=O)c1cc(O)c(O)c(O)c1)Oc1cccc(C(F)(F)F)c1`, the Kd by setting is: (protein: Plasminogen activator inhibitor 1, PDB entry 4g8o) 0.022 µM (active); (protein: Plasminogen activator inhibitor-1, PDB entry 4g8r) 0.022 µM (active).
On to `C[C@H]1N[C@@H]2[C@@H](O)[C@H](O)[C@@H](CO)O[C@@H]2S1`, for which the Kd runs as follows: (protein: BETA-N-ACETYLHEXOSAMINIDASE, PDB entry 4az5) 1.02 µM (active); (protein: BETA-N-ACETYLHEXOSAMINIDASE, PDB entry 4azc) 1.38 µM (active).
As to `CN1Cc2c(ccc3c2OCO3)-c2ccc3cc4c(cc3c21)OCO4`, the Kd is, setting by setting: (protein: Chitinase A(W275G mutant), PDB entry 3as0) 28 µM (active); (protein: Chitinase A, PDB entry 3arv) 2.3 µM (active).
As for `N[C@@H](CCC(=O)N[C@@H](CSCCN(CCCl)c1ccc(CCCC(=O)O)cc1)C(=O)NCC(=O)O)C(=O)O`, the Kd (protein: Glutathione S-transferase A1, PDB entry 4hj2) is 2950 µM (active).
